Assay results from PubChem BioAssay (NCATS).
“And” between values parts separate entries of the source, which are not always exact repeats. Equal values may be shown once. Records with an inconclusive call do not appear. The source made the active and inactive calls. Unless noted, calls come from the whole dose curve; as a rule, active = well fitted curve in the direction sought with a large enough effect; inconclusive = small, poorly fitted or top-dose-only effect, or another doubt; inactive = no such curve, though single readings can be large; an effect the other way counts as inactive or inconclusive.

Assay: qHTS assay for small molecule agonists of the antioxidant response element (ARE) signaling pathway measured by Nrf2-dependant transcriptional activity - cell viability counter screen (AID 720653; active = well fitted curve in the direction sought with a large enough effect in the repeat runs; an effect the other way counts as inactive or inconclusive)
Settings: ARE-bla HepG2 viability, CellTiter-Glo ATP luminescence, 16 h; max response: hits give low values
Procedure, shortened: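 ARE-bla HepG2 cells (2,000/well) rested 5 hrs at 37C/5% CO2, then exposed to compounds in DMSO for 16 hrs. Viability was read in the same wells as intracellular ATP by luminescence, 30 min at room temperature after reagent addition.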
% is set by controls: 0 for no effect and ±100 for the full control effect.

Compound	max response
COc1ccc(C(c2ccc(OC)cc2)C(Cl)(Cl)Cl)cc1	5.23% (inactive) and -7.02% (inactive) and -11.5% (inactive)
C=CC(=O)NCNC(=O)C=C	1.98% (inactive) and -12.5% (inactive)
OCCCBr	4.92% (inactive)
O=[N+]([O-])c1cc([N+](=O)[O-])c2ccccc2c1	-11.7% (inactive)
Nc1ccc(Cl)cc1N	-19.8% (inactive)
COC(C)(C)CCCC(C)C/C=C/C(C)=C/C(=O)OC(C)C (stereo not given)	-7.11% (inactive) and 1.67% (inactive)
COc1nn(CSP(=S)(OC)OC)c(=O)s1	-11.6% (inactive)
CC(C)(C)C(O)C(Oc1ccc(Cl)cc1)n1cncn1 (stereo not given)	-9.81% (inactive)
O=C(O)COc1nc(Cl)c(Cl)cc1Cl	-15.1% (inactive)
CCCCCCCCCC(CC)c1ccc(S(=O)(=O)O)cc1 (stereo not given)	-0.0281% (inactive) and -4.65% (inactive)
Nc1ccc(Sc2ccc(N)cc2)cc1	10% (inactive) and -10.9% (inactive)
O=C(O)CCCOc1ccc(Cl)cc1Cl	-1.4% (inactive)
CC(C)Oc1cccc(NC(=O)c2ccccc2C(F)(F)F)c1	-3.23% (inactive)
Nc1ccc(N=Nc2ccccc2)cc1	-5.85% (inactive)
CCO/N=C(\CC)C1=C(O)CC(c2c(C)cc(C)cc2C)CC1=O (stereo not given)	1.75% (inactive)
O=[N+]([O-])/N=C1\NCCN1Cc1ccc(Cl)nc1	8.85% (inactive)
O=[N+]([O-])c1c(Cl)c(Cl)cc(Cl)c1Cl	0.0593% (inactive)
C=CCC1=C(C)C(OC(=O)C2C(C=C(C)C)C2(C)C)CC1=O (stereo not given)	6.17% (inactive) and -10.4% (inactive)
CS(=O)(=O)c1ccc(C(=O)C2C(=O)CCCC2=O)c([N+](=O)[O-])c1	-7.62% (inactive)
Nc1ccc(Cl)cc1	-5.98% (inactive)
Nc1ccc([N+](=O)[O-])cc1	-0.336% (inactive)
ClC1=C(Cl)[C@]2(Cl)[C@@H]3[C@@H]4C[C@@H]([C@H]5O[C@@H]45)[C@@H]3[C@@]1(Cl)C2(Cl)Cl	-16.9% (inactive)
CCCCC(CC)COC(=O)c1ccccc1C(=O)OCC(CC)CCCC (stereo not given)	-8.88% (inactive) and -12.5% (inactive)
c1cc2ccc3cccc4ccc(c1)c2c34	-6.01% (inactive) and -15.3% (inactive)
CCOP(=O)(NC(C)C)Oc1ccc(SC)c(C)c1 (stereo not given)	-14.8% (inactive) and -8.95% (inactive)
O=C(Nc1ccccc1-c1ccc(Cl)cc1)c1cccnc1Cl	-1.23% (inactive)
O=S(=O)(O)C(F)(F)C(F)(F)C(F)(F)C(F)(F)C(F)(F)C(F)(F)C(F)(F)C(F)(F)F	2.35% (inactive) and -3.55% (inactive)
O=S(=O)(c1ccc(Cl)cc1)c1ccc(Cl)cc1	-11% (inactive) and -26.7% (inactive) and -18.8% (inactive)

Assay: qHTS Assay for Identifying Gametocytocidal Compounds (AID 743244);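 note: actives lower the fluorescent signal which means gametocytes are killed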
Settings: P. falciparum 3D7 stage III-V gametocytes, alamarBlue, 72 h; max response: hits give low values
Procedure, shortened: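 Late gametocytes (III–V), P. falciparum 3D7; 72 h drug, then 24 h alamarBlue; resazurin reduction read by fluorescence.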

Compound	max response
COc1ccc(C(c2ccc(OC)cc2)C(Cl)(Cl)Cl)cc1	-11% (inactive)
OCCCBr	31% (inactive)
O=[N+]([O-])c1cc([N+](=O)[O-])c2ccccc2c1	-17.3% (inactive)
Nc1ccc(Cl)cc1N	-15.5% (inactive)
O=C(O)COc1nc(Cl)c(Cl)cc1Cl	14.5% (inactive)
CCCCCCCCCC(CC)c1ccc(S(=O)(=O)O)cc1 (stereo not given)	-5.24% (inactive) and 45.2% (inactive)
CC(C)Oc1cccc(NC(=O)c2ccccc2C(F)(F)F)c1	15.7% (inactive)
Nc1ccc(N=Nc2ccccc2)cc1	11.9% (inactive)
CCO/N=C(\CC)C1=C(O)CC(c2c(C)cc(C)cc2C)CC1=O (stereo not given)	13.9% (inactive)
O=[N+]([O-])/N=C1\NCCN1Cc1ccc(Cl)nc1	3.56% (inactive) and 4.82% (inactive)
O=[N+]([O-])c1c(Cl)c(Cl)cc(Cl)c1Cl	-14.2% (inactive)
C=CCC1=C(C)C(OC(=O)C2C(C=C(C)C)C2(C)C)CC1=O (stereo not given)	-9.3% (inactive)
Nc1ccc(Cl)cc1	4.15% (inactive)
Nc1ccc([N+](=O)[O-])cc1	-13.4% (inactive)
CO/C=C(/C(=O)OC)c1ccccc1Oc1cc(Oc2ccccc2C#N)ncn1	18.4% (inactive)
CCCCC(CC)COC(=O)c1ccccc1C(=O)OCC(CC)CCCC (stereo not given)	10.4% (inactive)
O=S(=O)(O)C(F)(F)C(F)(F)C(F)(F)C(F)(F)C(F)(F)C(F)(F)C(F)(F)C(F)(F)F	-9.5% (inactive)
O=S(=O)(c1ccc(Cl)cc1)c1ccc(Cl)cc1	-16% (inactive)

Assay: qHTS assay for cell viability of HEK293 cells (AID 743288); note: nearly all actives have a fitted effect of over 50% in size
Settings: ATP luminescence (CellTiter-Glo), 18 h; max response: hits give low values
Procedure, shortened: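 Environmental chemicals tested in qHTS format against parental HEK293 cells; 18 h treatment, 37 C; read-out ATP luminescence (CellTiter-Glo), 30 min RT development.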

Compound	max response
COc1ccc(C(c2ccc(OC)cc2)C(Cl)(Cl)Cl)cc1	-23.2% (inactive) and -28.9% (inactive) and -19.6% (inactive)
C=CC(=O)NCNC(=O)C=C	3.56% (inactive) and -2.17% (inactive)
OCCCBr	2.95% (inactive)
O=[N+]([O-])c1cc([N+](=O)[O-])c2ccccc2c1	-3.94% (inactive)
Nc1ccc(Cl)cc1N	-8.79% (inactive) and -16.5% (inactive)
COC(C)(C)CCCC(C)C/C=C/C(C)=C/C(=O)OC(C)C (stereo not given)	-16.1% (inactive) and -28.4% (inactive)
COc1nn(CSP(=S)(OC)OC)c(=O)s1	-26% (inactive)
CC(C)(C)C(O)C(Oc1ccc(Cl)cc1)n1cncn1 (stereo not given)	-2.21% (inactive)
O=C(O)COc1nc(Cl)c(Cl)cc1Cl	-10.3% (inactive)
CCCCCCCCCC(CC)c1ccc(S(=O)(=O)O)cc1 (stereo not given)	-11.2% (inactive) and -4.04% (inactive)
Nc1ccc(Sc2ccc(N)cc2)cc1	1.17% (inactive) and -4.98% (inactive)
O=C(O)CCCOc1ccc(Cl)cc1Cl	-3.48% (inactive)
CC(C)Oc1cccc(NC(=O)c2ccccc2C(F)(F)F)c1	-13.1% (inactive)
Nc1ccc(N=Nc2ccccc2)cc1	-0.712% (inactive)
CCO/N=C(\CC)C1=C(O)CC(c2c(C)cc(C)cc2C)CC1=O (stereo not given)	-20.6% (inactive)
O=[N+]([O-])/N=C1\NCCN1Cc1ccc(Cl)nc1	-6.64% (inactive)
O=[N+]([O-])c1c(Cl)c(Cl)cc(Cl)c1Cl	-0.234% (inactive)
C=CCC1=C(C)C(OC(=O)C2C(C=C(C)C)C2(C)C)CC1=O (stereo not given)	-9.9% (inactive) and -17.4% (inactive)
CS(=O)(=O)c1ccc(C(=O)C2C(=O)CCCC2=O)c([N+](=O)[O-])c1	-4.44% (inactive)
Nc1ccc(Cl)cc1	-6.22% (inactive)
Nc1ccc([N+](=O)[O-])cc1	-4.75% (inactive)
CO/C=C(/C(=O)OC)c1ccccc1Oc1cc(Oc2ccccc2C#N)ncn1	-25.4% (inactive)
ClC1=C(Cl)[C@]2(Cl)[C@@H]3[C@@H]4C[C@@H]([C@H]5O[C@@H]45)[C@@H]3[C@@]1(Cl)C2(Cl)Cl	-27.3% (inactive)
CCCCC(CC)COC(=O)c1ccccc1C(=O)OCC(CC)CCCC (stereo not given)	-14% (inactive) and -11% (inactive)
c1cc2ccc3cccc4ccc(c1)c2c34	-10.7% (inactive) and -22.9% (inactive)
CCOP(=O)(NC(C)C)Oc1ccc(SC)c(C)c1 (stereo not given)	-28.9% (inactive) and -13.9% (inactive)
O=C(Nc1ccccc1-c1ccc(Cl)cc1)c1cccnc1Cl	-25.4% (inactive)
O=S(=O)(O)C(F)(F)C(F)(F)C(F)(F)C(F)(F)C(F)(F)C(F)(F)C(F)(F)C(F)(F)F	-7.88% (inactive) and -13.4% (inactive)
O=S(=O)(c1ccc(Cl)cc1)c1ccc(Cl)cc1	-6.49% (inactive) and -9.97% (inactive) and -17.8% (inactive)
